# Compound activity: PubChem BioAssay, several laboratories
# PHOSPHO1 inh: inhibitors of human PHOSPHO1 phosphatase; inhibition, % at 13.3 µM; Q8TCT1; recombinant PHOSPHO1, absorbance phosphatase assay; 290,000 tested, 1.1% active; in the data active means inhibition above about 60%
# Target sequence (Q8TCT1 whole entry, looked up): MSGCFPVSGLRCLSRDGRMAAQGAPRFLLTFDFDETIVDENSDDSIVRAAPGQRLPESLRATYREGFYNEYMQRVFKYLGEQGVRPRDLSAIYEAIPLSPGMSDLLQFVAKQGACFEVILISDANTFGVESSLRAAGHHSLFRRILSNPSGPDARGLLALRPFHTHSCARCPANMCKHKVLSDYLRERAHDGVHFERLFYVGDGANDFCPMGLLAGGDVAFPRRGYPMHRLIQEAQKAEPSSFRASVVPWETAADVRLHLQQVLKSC
# APOBEC3G inh: inhibitors of human APOBEC3G DNA deaminase | inhibition, % at 20 µM | 330,000 tested, 0.28% active | recombinant A3G, ssDNA deamination FAM/TAMRA fluorescence;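 active means inhibition of at least 40% at 20 µM, with no more than 30% in the related APOBEC3A deaminase screen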;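 further: plate controls were DMSO wells with A3G for no effect and wells lacking A3G enzyme for full effect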
# esBAF inh: blocks esBAF chromatin remodeling in mouse ES cells | 350,000 tested, 2% active | AID 602393 | Bmi1-luciferase knock-in reporter, 24 h; 100% = twice the neutral-well signal | reporter increase, % at 12.5 µM; in the data active means activation above about 40%;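 further: 0% = median of the plate's neutral control wells and 100% = double that signal; a rise in the Bmi1 reporter signal indicates esBAF inhibition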
# A3A deaminase: human APOBEC3A DNA deaminase inhibition | P31941 | 330,000 tested, 0.41% active | recombinant A3A, FAM/TAMRA ssDNA deamination fluorescence | inhibition, % at 20 µM;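 active means at least 40% inhibition at 20 µM here, with at most 30% in a related deaminase screen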;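 further: plate controls were A3A with DMSO for no effect and wells lacking A3A enzyme for full effect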
# Target sequence (P31941 whole entry, looked up): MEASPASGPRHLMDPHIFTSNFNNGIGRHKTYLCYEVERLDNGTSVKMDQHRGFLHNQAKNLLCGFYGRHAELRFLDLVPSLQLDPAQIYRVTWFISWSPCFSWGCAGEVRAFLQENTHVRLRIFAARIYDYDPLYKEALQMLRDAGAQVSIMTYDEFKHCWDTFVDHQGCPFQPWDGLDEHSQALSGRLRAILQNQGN
# Wnt bcat act: activates Wnt/beta-catenin signaling in a reporter cell assay; activator, plate reader; activation, % at 9.35 µM; 300,000 tested, 1.2% active; AID 743398; in the data active means activation above about 30%, passing the limit was not always enough;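 further: 0% = neutral control wells and 100% = positive control wells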
# MITF TRPM1 HTS: increases MITF-driven TRPM1 promoter luciferase signal. SK-MEL-5 TRPM1-promoter luciferase, 24 h; % of positive control, neutral wells = 0. activation, % at 12.5 µM. 300,000 tested, 0.75% active;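 active means mean activation of at least 80% with every replicate also reaching 80%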;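 further: 0% = neutral control wells and 100% = parthenolide positive control wells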
# * = called active by the depositor; ? = inconclusive; . = no result shown. An excerpt weighted towards active compounds, which were near 3.6% of everything screened.
SMILES,PHOSPHO1 inh,APOBEC3G inh,esBAF inh,A3A deaminase,Wnt bcat act,MITF TRPM1 HTS
C[C@H](CO)N1C[C@H](C)[C@H](CN(C)C(=O)C2CCCCC2)OCCCC[C@H](C)Oc2ccc(NS(C)(=O)=O)cc2C1=O,.,.,11.3,.,.,.
C[C@@H]1CN([C@H](C)CO)C(=O)c2cc(C#Cc3cccnc3)cnc2O[C@@H]1CN(C)C(=O)CN(C)C,.,.,-3.3,.,.,.
CN(C)c1ccc(/C=N/n2c(COc3ccccc3)n[nH]c2=S)cc1,78.7*,4.3,-5.5,7.1,-1.6,-3.4
COCCn1nnnc1C(c1cc2cc(OC)ccc2[nH]c1=O)N1CCC(Cc2ccccc2)CC1 (stereo unspecified),3.5,-7.8,2.3,-6.1,-0.7,0.3
O=C(CCCc1ccccc1)c1ccc2c(c1)OCCO2,-4.2,-3.6,-84.1,-1.5,-11.7,-78.0
CCCCn1c(N)c(N(Cc2ccccc2OC)C(=O)C(C)Oc2ccc(Cl)cc2)c(=O)[nH]c1=O (stereo unspecified),62.6*,-3.4,1.1,1.1,12.4,-15.3
O=C(Nc1ccc2c(c1)OCO2)Nc1ccc2c(c1)OCO2,36.7,-0.2,.,-4.4,29.5,74.6
CCc1ccc2[nH]c(=O)c(C3C(C#N)=C(N)Oc4c3ccc3cccnc43)cc2c1 (stereo unspecified),88.9*,-5.0,-1.0,1.4,.,-15.1
COc1ccc(/C=N/Nc2snc(SC)c2C#N)cc1OC,-10.4,-2.6,52.5*,2.4,.,?
CNC(=O)c1cc2c(s1)CCCCCC2,5.3,-3.3,-2.6,-0.1,.,8.4
COc1cccc(-c2nc3n(n2)CCc2ccccc2-3)c1,.,.,35.5,.,64.4*,.
C[C@@H]1CN([C@@H](C)CO)C(=O)c2cc(C#Cc3cccc(F)c3)cnc2O[C@@H]1CN(C)Cc1ccccn1,.,.,-9.9,.,.,.
O=C(Nc1ccc2c(c1)OCO2)c1ccc(Br)c(S(=O)(=O)N2CCCC2)c1,5.7,19.9,16.7,-1.7,7.4,.
COc1ccccc1-c1cc(C(=O)NCCc2ccccc2)no1,-13.6,-2.9,60.2*,-2.7,26.6,.
COCCNC(=O)C(=O)N/N=C/c1cccs1,64.7*,-8.0,.,-2.2,3.7,23.1
COCCN1CCN(C(=O)c2cc(COc3cc(C)ccc3C)on2)CC1,29.3,-6.7,72.7*,-7.0,1.0,45.2
Cc1ccc(S(=O)(=O)N(C)C[C@H]2Oc3ccc(NC(=O)Cc4ccccc4)cc3CC(=O)N([C@@H](C)CO)C[C@@H]2C)cc1,.,.,3.5,.,.,.
CCOC(=O)c1c(CN2CCN(Cc3ccccc3)CC2)n(C)c2cc(Br)c(OC)cc12,-6.1,3.9,-7.1,4.2,-6.1,5.3
CCCCN(C(=O)CC1OC(=O)c2ccccc21)c1c(N)n(CCCC)c(=O)[nH]c1=O (stereo unspecified),.,4.2,-1.7,33.9,-0.3,0.7
CCCNC(=O)C[C@H]1C[C@H]2c3cc(NS(=O)(=O)c4ccc(F)cc4)ccc3O[C@H]2[C@@H](CO)O1,.,.,0.9,.,.,.
Cc1ccccc1-c1cc2nc(NCCc3ccncc3)n(C)c(=O)c2s1,.,.,11.3,.,-0.5,.
C[C@H](CO)N1C[C@H](C)[C@@H](CN(C)C(=O)Nc2ccccc2)Oc2c(NC(=O)Nc3ccc(F)cc3)cccc2C1=O,.,.,4.4,.,.,.
C#Cc1cccc(NC(=O)c2ccc(Cl)cc2Cl)c1,28.5,14.4,52.6*,-4.0,22.2,93.7*
Cn1c(SCC(=O)Nc2ccc3nc(SCC(=O)N4CCCC4)sc3c2)nnc1-c1ccc(N)cc1,67.3*,.,6.0,.,.,-9.7
Fc1ccc(F)c(NC(=S)NCCc2ccccc2)c1,17.2,-2.0,5.9,3.5,8.5,11.5
SMILES,PHOSPHO1 inh,APOBEC3G inh,esBAF inh,A3A deaminase,Wnt bcat act,MITF TRPM1 HTS
COc1cccc(OC)c1/C(O)=C(\C#N)c1nc2ccccc2[nH]1,60.3*,10.7,1.6,-3.2,-0.8,4.0
C[C@@H]1CCCCO[C@H](CN(C)C(=O)Nc2ccc3c(c2)OCO3)[C@H](C)CN([C@@H](C)CO)C(=O)c2cc(N(C)C)ccc2O1,.,.,0.6,.,.,.
COc1ccc(S(=O)(=O)Nc2ccc3c(c2)C(=O)N([C@H](C)CO)C[C@H](C)[C@@H](CN(C)CC2CCCCC2)OCCCC[C@H](C)O3)cc1,.,.,2.6,.,.,.
C[C@@H]1CN([C@@H](C)CO)C(=O)c2cc(NC(=O)c3ccncc3)ccc2O[C@@H](C)CCCCO[C@H]1CN(C)S(=O)(=O)c1cccs1,.,.,-6.1,.,.,.
C[n+]1cc[nH]c1SCC(=O)c1ccccc1,60.0*,-6.7,.,-7.1,.,24.2
CCOC(=O)c1c(-c2ccc(-c3ccccc3)cc2)csc1NC(=O)C1C2CCC(O2)C1C(=O)O (stereo unspecified),-18.6,-5.1,1.8,-2.1,.,0.3
CCCCCC(=O)Nc1nc(C)c(-c2csc(Nc3ccccc3OCC)n2)s1,79.2*,-2.9,-6.6,1.0,-9.4,13.1
